Test [1] is described as follows: Viability counterscreen for antagonist of constitutive androstane receptor (CAR) against the NCATS DSHEA and TCM libraries (AID 1794837).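 Also: compound exposure lasted 24 h before viability reading.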 The gist of the method: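 HepG2-CYP2B6-hCAR cells (2,500/well) were allowed to attach for 5 h, then exposed to compounds with 48 uM CITCO for 24 h at 37C. Viability was read by CellTiter-Fluor fluorescence after 1 h.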
For orientation: A counterscreen serves to expose hits that act by an unwanted route or on another target.

A short description of test [2]: Viability counterscreen for agonist of constitutive androstane receptor (CAR) against the NCATS DSHEA and TCM libraries (AID 1794838). The procedure, abridged: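 HepG2-CYP2B6-hCAR cells (2,500/well) attached 5 h, then got compounds plus 0.75 uM PK11195 final. After 24 h at 37C, viability read by CellTiter-Fluor fluorescence (Ex/Em 405/540 nm).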
For test [3], the target named is Nuclear receptor subfamily 1 group I member 3 (Homo sapiens) (UniProt Q14994). As to the kind of experiment: Primary qHTS for agonist of constitutive androstane receptor (CAR) against the NCATS DSHEA and TCM libraries (AID 1794839).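 Also: HepG2 cells expressing human CAR with a CYP2B6 reporter plus PK11195 antagonist.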 The procedure, abridged: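 HepG2-CYP2B6-hCAR cells (2,500/well) were attached for 5 h, then treated for 24 h at 37 °C with compounds plus 0.75 µM PK11195. Luciferase luminescence (ONE-Glo) was read, with CellTiter-Fluor viability (Ex/Em 405/540 nm).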
Chain of Nuclear receptor subfamily 1 group I member 3 (Homo sapiens) (Q14994 whole entry, looked up): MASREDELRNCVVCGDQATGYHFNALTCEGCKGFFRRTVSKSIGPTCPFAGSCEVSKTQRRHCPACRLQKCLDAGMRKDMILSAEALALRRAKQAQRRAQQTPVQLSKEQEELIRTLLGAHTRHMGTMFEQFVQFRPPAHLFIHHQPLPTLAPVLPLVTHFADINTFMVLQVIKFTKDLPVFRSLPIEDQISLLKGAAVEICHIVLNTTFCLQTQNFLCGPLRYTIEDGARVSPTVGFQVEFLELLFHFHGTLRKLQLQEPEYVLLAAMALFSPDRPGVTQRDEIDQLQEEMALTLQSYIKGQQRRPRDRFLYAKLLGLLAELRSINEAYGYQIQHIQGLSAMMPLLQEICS
(In qHTS, concentration-response curves come from the screen itself.)

A short description of test [4]: HepG2 viability counterscreen (readout 2: ATP content) against the NCATS DSHEA and TCM libraries (AID 1794840).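 Also: HepG2 cells exposed to substances for about 24 h.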 The procedure, abridged: (§1)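 HepG2 cells (1,000 cells/well) attached ~4 h, then treated ~24 h at 37C with substances. Protease activity read by GF-AFC (25 uM final, 30 min, Ex/Em 380/510 nm); ATP content then by CellTiter-Glo luminescence.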
The nature of test [5]: HepG2 viability counterscreen (readout 1: protease activity) against the NCATS DSHEA and TCM libraries (AID 1794841).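 Also: cells exposed to compounds for about 24 h before the protease read.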 The procedure, abridged:
as §1

The target of test [6] is Glutathione peroxidase 1 (Homo sapiens) (UniProt P07203). Nature of the test: Primary qHTS Assay for Inhibitors of Recombinant Selenoprotein Glutathione Peroxidase 1 (GPX1) (AID 1845191). Also: nearly all actives have a fitted effect of over 65% in size. Also: potency is read from the fitted curve at half-maximal effect. The procedure, abridged:
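GR-coupled assay: compounds preincubated 30 min at room temperature with GPX1, then reaction started with CHP; final 10 nM GPX1, 1 mM GSH, 0.5 mM CHP, 0.5 mM NADPH, 100 nM GR, 0.01% BSA, pH 7.5 Tris buffer. NADPH fluorescence (340/450 nm) read at 0 and 15 min.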

The target of test [7] is Phospholipid hydroperoxide glutathione peroxidase GPX4 (Homo sapiens) (UniProt P36969). Nature of the test: Primary qHTS Assay for Inhibitors of Recombinant Selenoprotein Glutathione Peroxidase 4 (GPX4) (AID 1845192). Also: nearly all actives have a fitted effect of over 65% in size. The gist of the method: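 GR-coupled assay: recombinant GPX4 preincubated 30 min with compound at room temperature; final 200 nM GPX4, 1 mM GSH, 0.5 mM cumene hydroperoxide, 0.5 mM NADPH, 100 nM GR, 0.01% BSA, pH 7.5 Tris. NADPH fluorescence (340/450 nm) read at 0 and 15 min.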
Chain of Phospholipid hydroperoxide glutathione peroxidase GPX4 (Homo sapiens) (P36969 whole entry, looked up): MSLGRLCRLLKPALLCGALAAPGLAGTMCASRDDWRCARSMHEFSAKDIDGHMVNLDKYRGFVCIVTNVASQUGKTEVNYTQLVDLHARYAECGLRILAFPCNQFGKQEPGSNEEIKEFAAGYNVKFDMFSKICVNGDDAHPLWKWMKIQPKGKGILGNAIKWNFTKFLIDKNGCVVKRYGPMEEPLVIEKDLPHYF

Test [8] is described as follows: Quantitative High-Throughput drug screen in 47 multiple myeloma cell lines against the NCATS MIPE library collection: FR4_PLB cell viability assay (AID 1918924; also: nearly all actives have a fitted effect of over 35% in size; also: potency is read from the fitted curve at half-maximal effect). The gist of the method: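 Inhibition of cell viability is measured here. Each line was plated at 500 cells per well, treated with MIPE 4.0 drugs, kept 48 hours at 37C, then assayed for ATP content by CellTiter-Glo luminescence.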

Test [9] is described as follows: Quantitative High-Throughput drug screen in 47 multiple myeloma cell lines against the NCATS MIPE library collection: Delta47_JCRB cell viability assay (AID 1918925; also: nearly all actives have a fitted effect of over 45% in size; also: potency is read from the fitted curve at half-maximal effect). The procedure, abridged:
(§2)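 Primary qHTS used for cherry-picking: cells at 500/well, library compounds for 48 h (37C, 5% CO2), luminescent ATP assay.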

Test [10] in a line: Quantitative High-Throughput drug screen in 47 multiple myeloma cell lines against the NCATS MIPE library collection: EJM_DSMZ cell viability assay (AID 1918926; also: nearly all actives have a fitted effect of over 30% in size; also: potency is read from the fitted curve at half-maximal effect). The procedure, abridged: as §2
A short description of test [11]: Quantitative High-Throughput drug screen in 47 multiple myeloma cell lines against the NCATS MIPE library collection: AMO1_DSMZ cell viability assay (AID 1918927; also: nearly all actives have a fitted effect of over 30% in size; also: potency is read from the fitted curve at half-maximal effect). The procedure, abridged: as §2
For test [12], the target named is Luciferin 4-monooxygenase (Photinus pyralis) (UniProt P08659). Nature of the test: Primary firefly luciferase (FLuc) qHTS assay for identification of artifact compounds. (AID 1845220). Also: nearly all actives have a fitted effect of over 60% in size. Particulars: outcome: dose series up to 54.1 µM. The gist of the method:
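Titrated compounds were incubated 15 min at RT, protected from light, with luciferin and ATP at 10 uM; reaction started with 10 nM FLuc, luminescence imaged at 5 min, and concentration-response fitted by Hill equation.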

The nature of test [13]: Primary fluorescence-based thiol-reactive (MSTI) qHTS assay for identification of artifact compounds. (AID 1845221). Also: nearly all actives have a fitted effect of over 65% in size. Also: potency is read from the fitted curve at half-maximal effect. The procedure, abridged:
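First, 4 uM MSTI in 2% DMSO/PBS pH 7.4 was dispensed; next, compounds were added; then plates sat 1 h at room temperature without light. Finally, emission at 598 nm was recorded.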

The subject of test [14] is Nanoluciferase (engineered Oplophorus gracilirostris luciferase). As to the kind of experiment: Primary Nanoluciferase (NLuc) qHTS assay for identification of artifact compounds. (AID 1845222).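 Also: NLuc secreted into diluted conditioned medium of S16 cells; series mostly up to about 54 µM.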 The procedure, abridged:
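qHTS format, against NLuc in S16 cell-conditioned medium. Nano-Glo substrate 1:100 was added after 15 min at room temperature. Luminescence was taken after a further 5 min.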

A short description of test [15]: Primary redox qHTS assay for identification of artifact compounds. (AID 1845223). Also: potency is read from the fitted curve at half-maximal effect. The gist of the method: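 Amplex Red (25 uM) and HRP (250 mU/mL) in HBSS, with compounds for 15 min, then 250 uM DTT for 30 min, room temperature, dark. Fluorescence 525/598 nm read; normalized to DMSO and 10 uM DA3003; Hill fit.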

Our source for the outcome and Potency values is PubChem BioAssay (NCATS).

“And” between values parts separate entries of the source, which are not always exact repeats. Equal entries are not always repeated. Records with an inconclusive call do not appear. Some compounds were tested as several samples or in several runs, with calls that do not always agree. The source made the active and inactive calls. Calls follow the shape of the dose curve; as a rule, active = well fitted curve in the direction sought with a large enough effect; inconclusive = small, poorly fitted or top-dose-only effect, or another doubt; inactive = no such curve, though single readings can be large; an effect the other way counts as inactive or inconclusive.

Chain of Glutathione peroxidase 1 (Homo sapiens) (P07203 whole entry, looked up): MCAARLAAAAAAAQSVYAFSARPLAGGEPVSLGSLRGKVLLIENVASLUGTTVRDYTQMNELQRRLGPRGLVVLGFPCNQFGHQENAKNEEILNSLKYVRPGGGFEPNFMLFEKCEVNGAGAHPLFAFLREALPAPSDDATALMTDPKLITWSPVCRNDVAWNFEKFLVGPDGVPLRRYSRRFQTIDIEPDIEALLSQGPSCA

With `O=C(O)c1cccnc1`, the result in test [1], in [2], in [3], in [4] and in [5] was inactive. For the same compound, the Potency entry in test [6], in [7], in test [8], in [9], in [10] and in test [11] was “inactive” in each case.
On to `O=C(O)CCn1c2c(c3ccccc31)C[C@H](NS(=O)(=O)c1ccc(F)cc1)CC2`, for which the Potency entry in [6] and in test [7] was “inactive” in each case. Also, the compound was called inactive in test [12] and in test [14]. Moreover, the Potency in test [13] was 1.68 µM (active).
For `CCn1cc(C(=O)O)c(=O)c2cc(F)c(N3CCN(C)CC3)cc21`, the Potency result in [6], in test [7], in [8], in test [9] and in test [10] was “inactive” in each case.
`CC1=NN(c2ccccc2)C(=O)C1`: the Potency result in [6], in test [7], in test [8] and in test [9] was “inactive” in each case. Moreover, the outcome in [12] and in test [14] was inactive. For the same compound, the Potency in test [13] is 8.44 µM (active); in test [15], 3.36 µM (active).
As to `COC(=O)Nc1nc2ccc(Sc3ccccc3)cc2[nH]1`, the Potency entry in [6] and in test [7] was “inactive” throughout. For the same compound, the Potency in test [8] was 0.935 µM (active); in [9], 1.05 µM (active); in [10], 16.6 µM (active); in test [11] it was 0.833 µM (active).
`O=c1oc2c(O)c(O)cc3c(=O)oc4c(O)c(O)cc1c4c23`: the Potency result in [6], in test [7], in test [8] and in [9] was “inactive” in each case.
As to `Nc1[nH]c(=O)ncc1F`, the Potency entry in test [6], in [7], in [8], in test [9] and in [10] was “inactive” each time. In addition, the Potency in test [11] was 4.69 µM (active).
Regarding `COc1cc(NS(=O)(=O)c2ccc(N)cc2)nc(OC)n1`, the Potency entry in [6], in test [7], in test [8], in [9], in [10] and in test [11] was “inactive” in each case.
With `CCC(C)(C)c1ccc(CC(C)CN2C[C@@H](C)O[C@@H](C)C2)cc1` (stereo partly specified), the Potency entry in [6] and in test [7] was “inactive” throughout.
In the case of `O=C(NCC1CN(c2ccc(N3CCOCC3=O)cc2)C(=O)O1)c1ccc(Cl)s1` (stereo unspecified), the Potency entry in test [6], in test [7], in [13], in test [15] and in [10] was “inactive” each time. Moreover, the outcome in [12] and in test [14] was inactive.
Regarding `CC(C(=O)O)c1ccc2c(c1)CC(=O)c1ccccc1S2` (stereo unspecified), the Potency result in test [6] is “inactive and 16.1 µM (active)”. Also, the Potency result in [7], in [13], in test [15], in [8], in test [9] and in test [10] was “inactive” each time. The compound was classed as inactive in [12] and in test [14].
With `NCCCC(O)(P(=O)(O)O)P(=O)(O)O`, the Potency result in [6], in test [7], in [8], in [9], in test [10] and in test [11] was “inactive” in each case.
Turning to `COc1cc(NCc2ccc3nc(N)nc(N)c3c2C)cc(OC)c1OC`, the Potency result in [6] and in test [7] was “inactive” throughout. The Potency in test [8] is 16.6 µM (active); in test [9], 18.7 µM (active); in test [10] it was 8.33 µM (active); in test [11], 0.935 µM (active).
Regarding `C[C@@H](NCCCc1cccc(C(F)(F)F)c1)c1cccc2ccccc12`, the Potency result in test [6], in [7], in [8], in test [9] and in test [10] was “inactive” each time.
